GBA mod – modulators of human glucocerebrosidase; P04062; 48,000 compounds, 1.1% hits; purified enzyme, resorufin glucoside fluorescence (screen aimed at inhibitors), 20 min; Potency, µM; in the data active = potency below about 15 µM; inconclusive = mostly about 16 µM to 33 µM;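 also: the screen sought inhibitors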
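Wild-type enzyme at 0.2 nM final in 50mM citric acid/KH2PO4, 10mM sodium taurocholate, 0.01% tween-20, pH 5.9, with resorufin beta-D-glucopyranoside at 30 uM final. Compounds titrated, 20 min at RT, red fluorescence read; AC50 from titration.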
PK Bst – alters activity of Bacillus stearothermophilus pyruvate kinase; purified pyruvate kinase, luminescence ATP production; ribose 5-phosphate activator present at AC10; Potency, µM; 51,000 compounds, 1.2% hits; AID 361; in the data active = potency below about 11 µM; inconclusive = mostly about 12 µM to 25 µM;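 the screen sought inhibitors and activators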;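 also: scaled between full activation by ribose 5 phosphate and full inhibition by luteolin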
FLuc inh – inhibitors of firefly luciferase | P08659 | Potency, µM (top dose mostly 57.1 µM), for the others: top-dose activity change, negative = inhibition, hits mostly inhibitors | 72,000 compounds, 2.2% hits | purified firefly luciferase, luminescence, 8 min; active = well fitted inhibition curve with a large enough effect; inconclusive = small, poorly fitted or top-dose-only effect; also: % is scaled to controls: 0 for no effect and ±100 for the full control effect; nearly all actives have a fitted effect of over 40% in size
Target sequence (P08659 whole entry, looked up): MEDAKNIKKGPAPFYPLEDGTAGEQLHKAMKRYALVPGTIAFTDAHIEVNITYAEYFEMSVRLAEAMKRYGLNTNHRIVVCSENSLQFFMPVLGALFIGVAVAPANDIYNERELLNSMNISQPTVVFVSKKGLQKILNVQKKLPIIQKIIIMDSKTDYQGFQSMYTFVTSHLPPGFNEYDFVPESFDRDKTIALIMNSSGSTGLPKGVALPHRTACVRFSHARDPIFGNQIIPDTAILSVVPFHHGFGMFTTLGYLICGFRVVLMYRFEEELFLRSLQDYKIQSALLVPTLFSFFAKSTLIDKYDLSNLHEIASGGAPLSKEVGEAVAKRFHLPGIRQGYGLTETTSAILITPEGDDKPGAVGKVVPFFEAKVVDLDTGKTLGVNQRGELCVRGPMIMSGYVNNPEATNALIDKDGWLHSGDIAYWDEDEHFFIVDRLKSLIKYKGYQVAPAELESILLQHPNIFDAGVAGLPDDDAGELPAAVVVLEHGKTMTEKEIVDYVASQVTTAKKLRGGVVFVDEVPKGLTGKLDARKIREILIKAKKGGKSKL
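Firefly luciferase (PKLight detection mix) with 10 uM ATP in pH 7.2 imidazole buffer (KCl, MgCl2, Tween 20, BSA). Compounds tested across a concentration series (qHTS). Luminescence read after 8 min at ambient temperature.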
Numbers without * were called inactive; i = inactive; u = inconclusive; x = not tested or not shown; [ ] = dose if it differs, or a comment. Hits are enriched below; roughly 3.4% of the tested compounds scored in any of these assays. Potency is read from the fitted curve at half-maximal effect.

SMILES	GBA mod	PK Bst	FLuc inh
Cn1c(CSCc2ccc(F)cc2)nnc1SCC(=O)Nc1nccs1	>76.9	>57	1.4%
CC(C(=O)NCc1ccc2c(c1)OCO2)N1c2cccc3cccc(c23)S1(=O)=O (stereo not drawn)	>76.9	0.94*	-0.7%
NCCC(=O)N[C@@H](Cc1cnc[nH]1)C(=O)O	x	x	1.0%[11.4 µM]
CN1CCN(Cc2nc(N)nc(Nc3ccc4c(c3)OCCO4)n2)CC1	>76.9	>57	-3.2%
COc1cc(NC(=O)CC(C)C)ccc1NC(=O)c1ccco1	x	x	15.8µM*
CC(=O)OCC(=O)[C@@]1(O)CC[C@@H]2[C@H]3CCC4=CC(=O)CC[C@]4(C)[C@]3(F)[C@@H](O)C[C@@]21C	x	x	1.7%[25.5 µM]
N#Cc1cccc(-c2nc(NCCN3CCOCC3)c3ccccc3n2)c1	x	x	0.3%[2.29 µM]
O=C(Nc1cccc(F)c1)N1CCCC2(CCN(C(=O)c3csnn3)CC2)C1	x	x	2.1%[11.4 µM]
COc1ccc(-n2c(=O)c(-c3ccccc3)nc3cncnc32)cc1	x	x	0.1%[11.4 µM]
CCCCNC(=O)CCC(=O)Nc1ccc2nc(N3CCOCC3)cc(C)c2c1	3.76*	x	u
Clc1ccccc1-c1cc(NCc2ccccc2)ncn1	x	x	0.9%[2.29 µM]
COC(=O)C/C=C\[C@H](C)[C@H](CO)NS(=O)(=O)c1ccc(C)cc1	x	x	2.0%[11.4 µM]
CN(C)C(=O)COc1ccc2ccc(=O)oc2c1	x	x	-1.3%
CCN[C@@H]1C[C@H](N)[C@H](O[C@H]2OC(CN)=CC[C@H]2N)[C@@H](O)[C@H]1O[C@H]1OC[C@@](C)(O)[C@@H](NC)[C@@H]1O	x	x	-2.1%[25.5 µM]
Cc1ccc(-c2cc(C(=O)Nc3cccnc3)c3ccccc3n2)o1	x	x	7.94µM*
CC(=O)N=C(N)Sc1nc2ccccc2[nH]1	x	u	12.6µM*
CC(C)NC(=O)N1CCCC2(CCN(C(=O)c3csnn3)CC2)C1	x	x	4.3%[11.4 µM]
Cc1[nH]n2c(=O)c(C#N)c(-c3ccccc3)nc2c1-c1ccccc1	>76.9	>57	-2.4%
O=c1ccc2c(OCCCCc3ccccc3)c3ccoc3cc2o1	x	x	-2.0%
COCc1nnc(NC(=O)c2sc3ccccc3c2Cl)s1	>76.9	i	20µM*
Cc1cc(SCC(=O)c2ccc(Br)cc2)cc(C)[o+]1	x	x	2.8%[11.4 µM]
S=C(S)NCCN1CCNCC1	x	x	-1.3%[11.4 µM]
CC(=O)Nc1ccc(NC(=O)Cn2cnc3c(cnn3C(C)(C)C)c2=O)cc1	>76.9	>57	0.5%
O=C1C(=O)c2ccccc2C(O)=C1C(CCc1ccccc1)C1=C(O)c2ccccc2C(=O)C1=O	x	x	-4.5%[11.4 µM]
O=S(=O)(O)c1ccc(N=Nc2ccccc2)cc1	x	x	1.9%[11.4 µM]
SMILES	GBA mod	PK Bst	FLuc inh
COc1ccccc1-c1ccc(NC2CCCCC2)nn1	x	x	12.6µM*
C(=N\c1nc2ccccc2[nH]1)/c1cccs1	x	x	7.94µM*
O=C1OC2(c3ccc(O)cc3Oc3cc(O)ccc32)c2c1c(-c1ccccc1)c(-c1ccccc1)c(-c1ccccc1)c2-c1ccccc1	x	x	-4.2%[11.4 µM]
CC(=O)OC[C@@H]1O[C@@H](O/N=C2/C[C@@H](O)[C@@H](O)[C@@H]3[C@H]4C(=O)N(c5ccc(F)cc5F)C(=O)[C@@H]4CC[C@@H]23)[C@H](OC(C)=O)[C@H](OC(C)=O)[C@@H]1OC(C)=O	x	x	1.7%[11.4 µM]
O=C1NC(=O)[C@@H]2C3c4ccccc4C=CN3[C@H](C(=O)c3cccs3)[C@H]12 (stereo partly drawn)	>76.9	6.21*	25.1µM*
O=c1c(-c2cc(F)cc(F)c2)nc2cnc(N3CCOCC3)nc2n1Cc1ccc(F)cc1	x	x	0.8%[11.4 µM]
CCN1CCN(c2cc(C)c3cc(NC(=O)c4ccc(Br)o4)ccc3n2)CC1	5.06*	>57	-3.7%
CC(=O)N1CCN(c2ccc(NCc3ccc(C)cc3)cc2)CC1	11.6*	>57	-0.9%
Cc1ccc(C(=O)O[C@@H](C(=O)O)[C@@H](OC(=O)c2ccc(C)cc2)C(=O)O)cc1 (tested in a mixture with another compound)	x	x	-3.5%
COCCn1c(=O)c(-c2ccc(Cl)cc2)nc2cnc(Oc3cccc(Cl)c3)nc21	x	x	1.3%[11.4 µM]
Cc1ccc(S(=O)(=O)N[C@H]2COC(=O)[C@@H](Cc3ccccc3)NC(=O)[C@@H](C)COC(=O)C/C=C\[C@@H]2C)cc1	x	x	1.4%[11.4 µM]
CCOc1ccc(NC(=O)c2nn(C)cc2Br)cc1	x	u	10µM*
Cc1ccc(NC(=O)c2ccco2)cc1C	x	x	15.8µM*
CC(C)CO/N=C1/C[C@@H](O)[C@@H](O)[C@@H]2[C@H]3C(=O)N(c4ccc(F)cc4F)C(=O)[C@@H]3CC[C@@H]12	x	x	0.3%[11.4 µM]
Brc1ccc(-c2nc(-c3ccccc3)no2)o1	u	i	12.6µM*
CC(=O)c1ccc(NC(=O)c2ccn[nH]2)cc1	>76.9	x	25.1µM*
N#Cc1cc2c(nc1SCC(=O)Nc1nccs1)CCCCC2	x	x	-7.3%
CCCOc1ccc(-c2nnc(-c3ccco3)o2)cc1	>76.9	3.41*	10µM*
Cc1ccc(S(=O)(=O)N[C@H]2COC(=O)C/C=C\[C@@H](C)[C@H](NS(=O)(=O)c3ccc(C)cc3)COC(=O)[C@H](C)NC(=O)C/C=C\[C@H]2C)cc1	x	x	1.8%[11.4 µM]
CCNc1ncc2nc(-c3cc(F)cc(F)c3)c(=O)n(C[C@H]3CCCO3)c2n1	x	x	-0.4%[11.4 µM]
c1ccc2c(c1)NC1(CCCCC1)n1c-2nc2ccccc21	>76.9	i	12.6µM*
C[C@@]12C[C@H](O)[C@@H]3[C@H](CCC4=CC(=O)CC[C@]43C)[C@H]1CC[C@@H]2c1csc(-c2ccccc2)n1	x	x	4.8%[11.4 µM]

Bioassay records as filed in PubChem.
